Source: PubChem BioAssay AID504374 (National Center for Advancing Translational Sciences (NCATS), 2011)
Screen size: about 1,500 compounds; about 100 (6.7%) were called active. Inconclusive results (about 7%) are left out. Calls come from the whole dose curve; as a rule, active = well fitted inhibition curve with a large enough effect; inconclusive = small, poorly fitted or top-dose-only effect, or effect the other way; inactive = flat fitted curve, though single readings scatter. What follows is part of a selection rich in actives, with near analogues and random picks from the rest. Entries that show only a call come without a potency.

Molecular target: Runt-related transcription factor 1 (Homo sapiens) + Core-binding factor subunit beta (Homo sapiens) (UniProt Q01196+Q13951)
Sequence (Q01196 whole entry, looked up): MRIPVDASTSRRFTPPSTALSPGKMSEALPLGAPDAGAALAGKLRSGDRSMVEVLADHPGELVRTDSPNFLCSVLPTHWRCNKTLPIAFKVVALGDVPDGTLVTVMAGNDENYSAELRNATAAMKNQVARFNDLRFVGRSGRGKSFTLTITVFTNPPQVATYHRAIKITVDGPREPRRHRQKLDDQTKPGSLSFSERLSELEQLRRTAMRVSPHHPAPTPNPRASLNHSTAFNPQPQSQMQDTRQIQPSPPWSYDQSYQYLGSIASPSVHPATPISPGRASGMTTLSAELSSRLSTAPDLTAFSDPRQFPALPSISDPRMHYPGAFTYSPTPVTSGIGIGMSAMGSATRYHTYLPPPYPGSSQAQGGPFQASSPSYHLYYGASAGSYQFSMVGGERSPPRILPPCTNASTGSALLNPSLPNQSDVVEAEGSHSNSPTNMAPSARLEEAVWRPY
Sequence (Q13951 whole entry, looked up): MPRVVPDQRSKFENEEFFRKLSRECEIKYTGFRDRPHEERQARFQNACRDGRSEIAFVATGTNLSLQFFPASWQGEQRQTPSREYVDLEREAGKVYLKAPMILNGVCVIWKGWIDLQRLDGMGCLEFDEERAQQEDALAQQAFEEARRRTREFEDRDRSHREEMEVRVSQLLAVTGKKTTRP
Assay: qHTS Assay for Compounds Blocking the Interaction Between CBF-beta and RUNX1 for the Treatment of Acute Myeloid Leukemia: Hit Validation; note: nearly all actives have a fitted effect of over 60% in size
Details: AlphaScreen CBFb-His/RUNX1-biotin binding; series mostly up to 59.8 µM
Description: NIH Chemical Genomics Center [NCGC]
NIH Molecular Libraries Probe Production centers Network [MLPCN]
Assay Submitter (PI): Paul Liu
Core Binding Factor (CBF) abnormalities are associated with 20-25% of all acute myeloid leukemias (AML), of which 5-10% are further sub classified as acute myelomonocytic leukemia with eosinophilia, also known as M4Eo in the FAB classification scheme. This subtype of leukemia is usually associated with chromosome 16 inversion (p13:q22). Chromosome 16 inversion results in formation of the fusion oncogene CBFB-MYH11, which encodes the fusion protein CBF-beta-SMMHC.
It has been hypothesized that the interference of CBF-beta and RUNX1 binding could have therapeutic implications for patients with CBF mediated leukemias. We developed a CBF-beta and RUNX1 binding assay in AlphaScreenTM format and optimized it for high throughput screening to search for inhibitors. The goal of this project is to screen MLPCN's compound collection (MLSMR) for identifying the inhibitors of the interaction between CBF-beta and RUNX1 proteins as research probes. If these probes work well in the animal models, the ultimate goal of this project is to development a new drug treatment for this disease.
This assay can not be used to assess how apparent inhibitors interfere with protein binding, and whether inhibitors specifically bind to either protein. Disruption of this protein-protein interaction, through any mechanism, is the intended target activity.
The present data set was run to confirm the activity of hits from the primary screen.
NCGC Assay Protocol Summary:
Step, Parameter, Description
(1) Reagent, 3 uL CBFb-His/RUNX1-biotin mix incubated together for 20 minutes at room temperature (30 nM each)
(2) Compound or control, 23 nL compound stock solution
(3) Incubation, 15 minutes at Room temperature
(4) Reagent, 1 uL 50 ng each of beads (Nickel beads and streptavidin beads)
(5) Incubation, 90 minutes at Room temperature
(6) Detection, Excitation=365 nm Emission=440 nm, Envision reader in AlphaScreenTM mode
Keywords: MLSMR, MLPCN, NIH Roadmap, qHTS, NCGC, Core binding factor, CBF, CBF-beta, Acute myeloid leukemia
Potency is the fitted concentration of half-maximal effect.

Row | Structure (SMILES) | Potency
1 | CCOC(=O)c1cnc2c(C(=O)OCC)cnn2c1N | inactive
2 | CC1=[N+](C)N(c2ccccc2)C(=O)C1N=C/C=C/c1ccccc1 (stereo not drawn) | inactive
3 | O=C(NNC(=S)NC1CC2C=CC1C2)c1ccncc1 (stereo not drawn) | inactive
4 | CC(C)(C)OC(=O)N1CCC[C@H]1c1nnc(SCc2ccccc2)o1 | inactive
5 | CCOC(=O)c1nn(-c2ccc([N+](=O)[O-])cc2)cc1O | inactive
6 | C=C(C)C(=O)Nc1cccnc1Oc1ccc(F)cc1 | inactive
7 | Cc1cccc(-c2n[nH]c(=S)n2/N=C/c2ccco2)c1 | inactive
8 | Cc1cc2nc3ccc(=[N+](C)C)cc-3sc2cc1N | 6.31 µM (active)
9 | Cc1ccc(C[n+]2cc(-c3ccc(Cl)cc3)n3c2CCC3)cc1 | inactive
10 | COc1cccc(NC(=O)C(=O)NCCc2ccc(F)cc2)c1 | inactive
11 | O=C1CCCN1CCCNC(=S)Nc1ccccc1 | inactive
12 | CCN(CC)C(=S)SSC(=S)N(CC)CC | 0.794 µM (active)
13 | COC(=O)/C=C(\C)N=Nc1c(O)[nH]c2ccccc12 | inactive
14 | C=CCn1c(SCc2ccccc2Cl)nnc1-c1sc2nc(C)cc(C)c2c1N | inactive
15 | CCc1c(-c2ccccc2)[n+](=O)c2c(n1[O-])CCC2 | inactive
16 | CC(=O)c1cnn(-c2ccc(Cl)c(Cl)c2Cl)c1C | inactive
17 | COc1ccc2[nH]c(=O)c(CN(C(=O)c3cccnc3)c3ccc(C)cc3C)cc2c1 | inactive
18 | COCc1cc(=O)[nH]c2c1c(-c1ccccc1)nn2C | inactive
19 | Oc1ccc(NC(=S)Nc2ccccc2)cc1 | inactive
20 | CC(=O)Oc1cc(-c2coc3cc(OC(C)=O)c(OC(C)=O)c(OC(C)=O)c3c2=O)cc(OC(C)=O)c1OC(C)=O | 1 µM (active)
21 | Cc1ccc(/C=N/n2c(-c3ccncc3)n[nH]c2=S)s1 | inactive
22 | COC(=O)CC1C(=O)NC(C)=C1C(=O)OC (stereo not drawn) | inactive
23 | CCOC(=O)/C(C#N)=C/Nc1ccsc1C(C)=O | inactive

Row | Structure (SMILES) | Potency
24 | Cc1cc(C)n2nc(N)c(N=Nc3ccccc3)c2n1 | inactive
25 | CCOc1ccc(OCc2ccc(C(=O)NN)o2)cc1 | inactive
26 | Nc1nc(CCl)nc(Nc2ccc3ccccc3c2)n1 | inactive
27 | O=C(O)c1ccc(/C=N\Nc2ccc(S(=O)(=O)N3CCOCC3)cc2[N+](=O)[O-])cc1 | inactive
28 | OCc1ncc(-c2ccccc2)s1 | inactive
29 | COC(=O)c1cc(NS(=O)(=O)c2ccc(F)cc2)ccc1N1CCOCC1 | inactive
30 | C=CCn1c(=O)c2ccccc2n2nnc(C(=O)OCC)c12 | inactive
31 | CCOC(=O)C1(C)C=C(Nc2cccc(OC)c2)C(=O)N1c1ccccc1 (stereo not drawn) | inactive
32 | COC(=O)c1cccnc1Oc1ccccc1 | inactive
33 | Cc1ccnn1CC(=O)N/N=C/c1cn[nH]c1-c1ccc(F)cc1 | inactive
34 | CCOC(=O)N1CCc2c(sc3nc[nH]c(=O)c23)C1 | inactive
35 | CN(C)C(=O)CSc1nnc(NC(=O)CCc2ccccc2)s1 | inactive
36 | COC(=O)[C@H](CC(C)C)NC(=O)NCCC1=CCCCC1 | inactive
37 | CCCCNC(=O)Nc1ncn[nH]1 | inactive
38 | CC(C)(NC(=O)c1cc(Cl)c2ccccc2c1O)C(=O)O | inactive
39 | CCCCC1C2C(=O)N(c3ccc(C)cc3)C(=O)C2ON1c1ccccc1 (stereo not drawn) | inactive
40 | COc1cc(/C=N/NC(=O)c2cncc(Br)c2)cc([N+](=O)[O-])c1O | 2.82 µM (active)
41 | Cc1oc(S(=O)(=O)N(C)C)cc1C(=O)Nc1ccc(Cl)cc1 | inactive
42 | Cc1ccccc1NC(=S)Nc1ccccn1 | inactive
43 | O=C(O)C1(c2ccccc2)CCN(S(=O)(=O)c2ccc(Cl)s2)CC1 | inactive
44 | O=C(O)c1cc(O)c2c(c1)[C@H]([C@H]1c3cc(C(=O)O)cc(O)c3C(=O)c3c(O[C@@H]4OC(CO)C(O)C(O)C4O)cccc31)c1cccc(O[C@@H]3OC(CO)C(O)C(O)C3O)c1C2=O (stereo partly drawn) | 0.562 µM (active)
45 | Cc1ccc(Cn2c(N/N=C/c3ccncc3)nc3c2c(=O)n(C)c(=O)n3C)cc1 | inactive
46 | Fc1ccc(-c2cc(-c3cccs3)cc(-c3ccccc3)n2)cc1 | inactive

Row | Structure (SMILES) | Potency
47 | COc1cccc2c1NC(C(=O)O)C1CC=CC21 (stereo not drawn) | 14.1 µM (active)
48 | CC(C)(C)c1csc(Sc2ccc([N+](=O)[O-])cn2)n1 | inactive
49 | CC(=O)Nc1ccc(S(=O)(=O)Nc2ccc(C(=O)NCC(=O)O)cc2)cc1 | inactive
50 | COc1ccc(Oc2ccc(-c3ccn[nH]3)cc2)cc1 | inactive
51 | Cn1cnc(S(=O)(=O)Nc2ccc(OC(F)F)cc2)c1 | inactive
52 | N#C/C(=C\c1ccc(OC(=O)c2ccccn2)cc1)C(N)=O | 4.34 µM (active)
53 | CCOC(=O)C1=C(C)NC(C)=C(C(=O)OCC)C1 | inactive
54 | Cc1cccc(C)c1NC(=S)N(CCN(C)C)C(C)c1ccccn1 (stereo not drawn) | 4.86 µM (active)
55 | Cc1cc([N+](=O)[O-])nn1Cc1ccc(C(=O)N/N=C/c2ccc(N(C)C)cc2)cc1 | inactive
56 | O=C1CSC(=S)N1/N=C/c1ccc(O)c(O)c1O | 0.562 µM (active)
57 | CC1=NNC(=O)C1Cc1ccc(F)cc1 (stereo not drawn) | inactive
58 | S=C(N/N=C/c1cccc2ccccc12)Nc1cccc(Cl)c1 | inactive
59 | S=c1[nH]c2cc3ccccc3cc2[nH]1 | inactive
60 | c1cnc2ccc3ncccc3c2c1 | inactive
61 | CCc1c(C#N)sc(C(N)=O)c1CC | inactive
62 | O=C(NC(=S)NNC(=O)c1cnccn1)c1ccc(F)cc1 | 2 µM (active)
63 | Cc1cccc(C)c1NC(=S)N1CC(C)OC(C)C1 (stereo not drawn) | inactive
64 | Oc1ccc(/C=N/NC(=S)Nc2cccnc2)c(O)c1O | 1.26 µM (active)
65 | O=C(N/N=C/c1ccncc1)c1cnccn1 | inactive
66 | COc1ccc(CCNC(=S)NCCc2ccc(OC)c(OC)c2)cc1OC | inactive
67 | CNC(=O)C(=O)N/N=C/c1cccnc1 | inactive
68 | Fc1ccccc1/C=N/n1c(-c2cccnc2)n[nH]c1=S | inactive
69 | O=C(O[C@@H]1OC2COC(=O)c3cc(O)c(O)c(O)c3-c3c(cc(O)c(O)c3O)C(=O)O[C@@H]([C@H]1O)[C@@H]2O)c1cc(O)c(O)c(O)c1 | 0.224 µM (active)

Row | Structure (SMILES) | Potency
70 | O=S(=O)(Nc1cccc(CCc2ccccn2)c1)c1cc(Cl)ccc1Cl | inactive
71 | CCc1cccc(NC(=O)CCCCCC2NC(=O)NC2C)c1 (stereo not drawn) | 0.447 µM (active)
72 | COc1ccccc1NC(=S)NCC1CCC(CNC(=S)Nc2ccccc2OC)CC1 (stereo not drawn) | inactive
73 | O=P(O)(O)c1cc(-c2ccccc2)oc1-c1ccccc1 | inactive
74 | Cc1ccc(C)c(NC(=S)N(CCN(C)C)C(C)c2ccccn2)c1 (stereo not drawn) | 4.86 µM (active)
75 | CNC(=O)Nc1cc(NC(=O)NC)cc(C(F)(F)F)c1 | inactive
76 | CCOC(=O)CSc1nnc(Cn2nnc3ccccc32)n1-c1ccc(F)cc1 | inactive
77 | O=C(O)C1=CC(=C(c2ccc(O)c(C(=O)O)c2)c2ccc(O)c(C(=O)O)c2)C=CC1=O | 1.78 µM (active)
78 | O=C(N/N=C/c1ccccc1[N+](=O)[O-])c1cnccn1 | inactive
79 | COc1ccccc1NC(=S)NC1CCCCCCCCCCC1 | inactive
80 | CC(C)(C)NC(=O)NCCc1ccccc1 | inactive
81 | CCOC(=O)C1CCCN(C(=O)Nc2c(-c3ccccc3)noc2C)C1 (stereo not drawn) | inactive
82 | COC(=O)[C@H](CC(C)C)NC(=O)N1CCCCC1C (stereo partly drawn) | inactive
83 | COc1ccc(Nc2cc(=O)n(-c3ccccc3)c3c2c(=O)n(C)c(=O)n3C)cc1 | inactive
84 | CC(Cc1c[nH]c2ccccc12)C(=O)O (stereo not drawn) | 12.2 µM (active)
85 | O=C(N/N=C/c1ccc(Br)s1)c1ccco1 | inactive
86 | O=C(c1ccccc1)c1ccc2c(c1)OCCCO2 | inactive
87 | Cc1onc(-c2c(Cl)cccc2Cl)c1NC(=O)NC1CCSC1 (stereo not drawn) | inactive
88 | c1ccc(-n2ncc3cccnc32)cc1 | inactive
89 | CCO/C=C1\SC(=S)N(c2ccc(Cl)cc2)C1=O | inactive
90 | COCc1cc(O)c(O)c(O)c1-c1c(COC)cc(O)c(O)c1O | 0.631 µM (active)
91 | CN=c1scc(-c2ccccc2F)n1/N=C/c1ccc(O)c(O)c1O | 6.87 µM (active)
92 | CC(c1ccccn1)N(CCN(C)C)C(=S)Nc1cccc(F)c1 (stereo not drawn) | 3.44 µM (active)

Row | Structure (SMILES) | Potency
93 | Nc1ccc(C(=O)C(=O)c2ccc(N)cc2)cc1 | inactive
94 | Cn1nc(-c2ccccc2)cc1NC(=O)CCCC(=O)O | inactive
95 | COc1cccc(C2Oc3ccccc3C3CC(c4cccs4)=NN32)c1 (stereo not drawn) | inactive
96 | CCOc1ccc(/C=C2\CCc3ccccc3C2=O)cc1 | inactive
97 | O=[N+]([O-])c1ccc2c(c1)S(=O)c1ccccc1-2 (stereo not drawn) | inactive
98 | Cc1c2c(c(O)c3c(O)cccc13)C(=O)O[C@H]2C1C(N(C)C)C(O)=C(C(N)=O)C(=O)[C@H]1O (stereo partly drawn) | 0.631 µM (active)
99 | Cc1ccc(-c2c[n+](CC(=O)Nc3ccccc3C)c3n2CCC3)cc1 | inactive
100 | COc1ccc(/C=N/OC(=O)c2ccc(Cl)cc2)c(Cl)c1OC | inactive
101 | COc1cc(O)c2c(c1)oc(=O)c1c3cc(O)c(O)cc3oc21 | 3.16 µM (active)
102 | COc1ccccc1C1CCN(C(=O)c2ccco2)CC1 | inactive
103 | Clc1ccc(Nc2ccc(Cl)nn2)cc1 | inactive
104 | Cn1c(=O)c2c(nc(N3CCOCC3)n2C/C=C/c2ccccc2)n(C)c1=O | inactive
105 | CCCOc1ccc(-c2nc(-c3ccc([N+](=O)[O-])cc3)cs2)cc1 | inactive
106 | Cc1cccc(NC(=S)N(CCN(C)C)C(C)c2ccccn2)c1 (stereo not drawn) | 6.87 µM (active)
107 | O=C(N/N=C/c1ccco1)c1cc(C2CC2)[nH]n1 | inactive
108 | COc1ccc(Oc2ncccc2[N+](=O)[O-])cc1 | inactive
109 | Cc1[nH]ncc1-c1ccccc1Cl | inactive
110 | COc1ccc(/C(C)=N/NC(=O)Cn2nc([N+](=O)[O-])cc2C)cc1 | inactive
111 | CN1CCN(c2nnc(-c3ccccc3)c(-c3ccccc3)n2)CC1 | inactive
112 | COc1ccccc1/C=C/C=N/n1c(-c2ccccn2)n[nH]c1=S | 11.2 µM (active)
113 | COCc1cc(=O)n2[nH]c(-c3ccco3)cc2n1 | inactive
